Source: PubChem (National Center for Advancing Translational Sciences (NCATS))
The list is not random: actives were taken first. Their share in the collection is about 1.4%.
PTAP TSG101 blk = qHTS Assay for Iinhibitors of HIV-1 Budding by Blocking the Interaction of PTAP/TSG101. Tumor susceptibility gene 101 protein (Homo sapiens), Q99816. Fluorescence polarization, FITC-PTAP peptide / Tsg101 binding. Potency, µM (doses to about 115 µM), hits mostly inhibitors. 340,000 tested, under 10 active; active = well fitted inhibition curve with a large enough effect in the main read-out, with a control signal flat, not every such curve was filed as active; inconclusive = small, poorly fitted or top-dose-only effect, or effect the other way, or a change in a side signal; inactive = no such curve, though single readings can be large or run the other way
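Compounds were pin-transferred onto Tsg101 binding domain (10 uM final) in HEPES pH 7.5 buffer, then FITC-PTAP peptide was added at 50 nM final. After 20 min at RT, polarization reported peptide displacement across a qHTS concentration series.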
12-LOX inh = Primary qHTS assay for inhibitors of human arachidonate 12S-lipoxygenase (ALOX12): Round 2 | purified 12hLO, xylenol orange hydroperoxide absorbance | Potency, µM (top dose mostly 108 µM), usual class: inhibitors | hit rate 1.1% among 580,000 | AID 1671190, 2021
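Hydroperoxide product was detected by ferrous iron/xylenol orange as the 573 to 405 nm absorbance ratio. Arachidonic acid at 40 uM (final) was turned over for 30 min at room temperature by 150 nM human 12hLO, pH 7.0 Hepes buffer, after 15 min compound preincubation.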
Vif-APOBEC3F blk = qHTS for Inhibitors of Vif-A3F Interactions: qHTS; HeLa A3F-eYFP + Vif (tagged APOBEC3F with the HIV-1 protein that degrades it), YFP fluorescence increase; Potency, µM (titrated, usually from 46.1 µM); hit rate 0.2% among 390,000; AID 602313, 2012; also: nearly all actives have a fitted effect of over 65% in size
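HeLa cells stably expressing Vif plus C-terminally eYFP-tagged A3F were seeded, incubated overnight at 37 deg C, dosed with compound, incubated overnight again at 37 deg C. Yellow fluorescence (Ex 488/Em 500-530) reported blocked Vif-mediated A3F-eYFP degradation.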
pAkt inh = HTS Assay for Inhibitors of Akt Phophorylation: Primary Screen. Neuro2A IGF-stimulated pAkt S473 HTRF, 20 min; hits give low values. activity change, % for hits at 50 µM. hit rate 0.32% among 360,000. AID 651550, 2012; in the data active = activity change below about -80%; inconclusive = mostly about -51% to -80%
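Neuro2A cells in DMEM with 0.5% FBS, overnight at 37 deg C, given compound at single 50 µM final, then IGF (6 nM final) for 20 min at 37 deg C. Lysed; phospho-Akt Ser473 by HTRF after 24 h, 665/615 ratio.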
Vif-APOBEC3G blk = qHTS for Inhibitors of Vif-A3G Interactions: qHTS; DNA dC->dU-editing enzyme APOBEC-3G (Homo sapiens), Q9HC16; HeLa A3G-eYFP + Vif (tagged APOBEC3G with the HIV-1 protein that degrades it), YFP fluorescence, overnight; AID 602310, 2012; Potency, µM (series often up to 46.1 µM), usual class: inhibitors; hit rate 0.076% among 410,000; also: nearly all actives have a fitted effect of over 60% in size
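Read-out is eYFP fluorescence (Ex 488/Em 500-530) from Vif-expressing HeLa A3G-eYFP cells; more signal means A3G escaped Vif-mediated degradation. Cells plated overnight, compound pinned in, incubated overnight at 37 deg C.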
S-ASM inh = Inhibitors of Secretory Acid Sphingomyelinase (S-ASM): qHTS; hit rate 0.006% among 340,000; Potency, µM (series often up to 57.5 µM), most hits filed as inhibitors; placental ASM, HMU-PC fluorogenic substrate, 60 min
Target sequence (P17405 47-631 limits assumed): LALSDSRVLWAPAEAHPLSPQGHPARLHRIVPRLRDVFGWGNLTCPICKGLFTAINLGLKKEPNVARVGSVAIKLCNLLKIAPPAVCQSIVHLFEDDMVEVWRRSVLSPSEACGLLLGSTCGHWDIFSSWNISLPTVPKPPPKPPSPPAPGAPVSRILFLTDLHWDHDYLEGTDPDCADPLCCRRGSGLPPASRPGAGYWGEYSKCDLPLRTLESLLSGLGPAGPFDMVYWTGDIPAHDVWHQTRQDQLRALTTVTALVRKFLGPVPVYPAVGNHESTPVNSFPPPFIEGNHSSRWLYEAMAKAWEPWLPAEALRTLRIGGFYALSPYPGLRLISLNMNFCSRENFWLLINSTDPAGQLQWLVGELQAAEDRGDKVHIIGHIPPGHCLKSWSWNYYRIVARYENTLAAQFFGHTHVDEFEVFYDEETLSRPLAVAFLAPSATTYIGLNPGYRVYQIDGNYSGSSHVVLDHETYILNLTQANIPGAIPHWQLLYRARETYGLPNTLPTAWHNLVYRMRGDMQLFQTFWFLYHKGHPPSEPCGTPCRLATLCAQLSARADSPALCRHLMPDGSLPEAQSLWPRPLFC
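Human placenta-derived ASM enzyme was preincubated with compound for 10 minutes at room temperature, then given fluorogenic substrate HMU-PC0 (9 uM final) for 60 minutes at 37 °C; a pH 10 stop preceded fluorescence reading at Ex 386/Em 447 nm.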
Numbers stand for hits; – = inactive; ? = inconclusive; · = no result shown; ! = repeats disagree. Unless noted, calls follow the shape of the dose curve; as a rule, active = well fitted curve in the direction sought with a large enough effect; inconclusive = small, poorly fitted or top-dose-only effect, or another doubt; inactive = no such curve, though single readings can be large; an effect the other way counts as inactive or inconclusive.

SMILES	PTAP TSG101 blk	12-LOX inh	Vif-APOBEC3F blk	pAkt inh	Vif-APOBEC3G blk	S-ASM inh
Cc1ccc(SSc2cc(C)ccc2N)c(N)c1	–	10µM	–	–	–	–
COC1=C(OC)C(=O)C(Sc2ccc3ccccc3c2)=CC1=O	–	2µM	25µM	–	?	–
O=S(=O)(Nc1nc2ccccc2nc1N1CCc2ccccc2C1)c1ccc(Br)cc1	–	–	22µM	–	–	–
O=C(NC(=S)N1CCOCC1)c1ccccc1Cl	–	1.26µM	–	–	–	–
COc1cc(C)ccc1C(C)C	·	–	·	·	·	·
COc1ccc(CNC(=O)c2cc(Cl)ccc2NC(=O)C2=C(C)OCCS2)cc1	·	–	·	·	·	·
CSc1ccccc1C(=O)NC(C)c1ccc(F)cc1 (stereo not drawn)	·	–	·	·	·	·
C#CCNC(=O)C1CN(c2cccc(Cl)c2)C(=O)N1 (stereo not drawn)	·	50µM!	·	·	·	·
CCOC(=O)C1CCN(C2=NC(=O)/C(=C/c3ccc(Cl)cc3)S2)CC1	–	?	–	–	–	–
O=C(O)c1cc2ccccc2c(Cc2c(O)c(C(=O)O)cc3ccccc23)c1O	·	12.6µM	·	·	–	·
S=c1[nH]c2cc(Br)cnc2[nH]1	–	40µM	–	–	–	–
CN1CCN(C(c2ccc(Cl)cc2)c2cc(Cl)c3cccnc3c2O)CC1 (stereo not drawn)	–	10µM	?	–	?	–
O=C(c1cc2ccccc2o1)N1CCN(C/C=C/c2ccccc2)CC1	–	–	–	–	–	–
O=c1[nH]c2cc(Br)cnc2nc1/C=C(\O)c1ccc(F)cc1	–	–	10µM	–	–	–
COc1ccc(-c2cnc3c(NC=O)cc(-c4ccccc4OC)cn23)cc1OC	·	6.3µM	·	–	–	·
Brc1ccc(C2=CC(c3cccs3)n3ncnc3N2)cc1 (stereo not drawn)	?	40µM	?	–	–	–
CCCCC1=CC2=CC(=O)C(C)(OC(=O)CC)C(=O)C2=CO1 (stereo not drawn)	–	35.5µM	–	–	–	–
Cc1ccc(NS(=O)(=O)c2ccc(-c3cnc(C4CC4)o3)cc2)cc1F	·	3.5µM	·	·	·	·
Cc1cc(O)c(N)c(C)c1Cl	–	16µM	–	–	–	–
Cc1ccc(O)c(N)c1	–	·	–	–	–	–
COc1ccc(-c2cc(NC=O)c3ncc(-c4ccc(OC)c(OC)c4)n3c2)cc1OC	·	–	·	–	?	·
Cc1ccc(C)c(N2CCN(S(=O)(=O)c3ccc(-c4cnc(C)o4)cc3)CC2)c1	·	–	·	·	·	·
O=C(O)c1c2c(nc3ccccc13)/C(=C/c1cccc([N+](=O)[O-])c1)CCC2	–	40µM	–	–	–	–
COc1cccc(-c2cncnc2NCc2ccc(OC)cc2OC)c1	·	13µM	·	·	·	·
Oc1ccccc1/C=N/Nc1ccccc1	–	31.6µM	–	–	–	–
SMILES	PTAP TSG101 blk	12-LOX inh	Vif-APOBEC3F blk	pAkt inh	Vif-APOBEC3G blk	S-ASM inh
CCCCN(C)CC(O)Cn1cc(/C=C/C(=O)c2cccs2)c2ccccc21 (stereo not drawn)	–	·	28µM	–	?	–
COc1ccc(-n2cnnc2SCC(=O)N2CCN(c3ccccc3)CC2)cc1	–	–	·	-108%	–	–
CCC(=O)Oc1c(Sc2ccc(Cl)cc2)c(C)nn1-c1ccccc1	·	16µM	–	·	–	·
CC(C(=O)N1CCCN(c2cc(-c3ccc(Cl)cc3)[nH]n2)CC1)c1ccccc1 (stereo not drawn)	·	–	·	·	·	·
COc1ccc(Br)cc1C1CC(=O)N2CN(C)CSC2=C1C#N (stereo not drawn)	–	28.2µM	–	–	–	–
N=C(N)c1cccc(OCc2cccnc2)c1	·	7.9µM	·	·	·	·
CCOc1ccccc1NC(=O)CCc1ccc(-c2ccc(C)cc2)o1	·	–	·	·	·	·
NC1=C(Br)C(=O)c2ncccc2C1=O	–	?	–	–	–	–
COC(=O)c1ccccc1NC(=S)NC(=O)COc1ccccc1	–	–	–	–	–	–
